USP30 inh: inhibitors of human USP30 deubiquitinase; purified USP30, Ub-rhodamine cleavage fluorescence; inhibition, % at 25 µM; actives 5.3% (n = 47,000)
Target sequence (Q70CQ3 whole entry, looked up): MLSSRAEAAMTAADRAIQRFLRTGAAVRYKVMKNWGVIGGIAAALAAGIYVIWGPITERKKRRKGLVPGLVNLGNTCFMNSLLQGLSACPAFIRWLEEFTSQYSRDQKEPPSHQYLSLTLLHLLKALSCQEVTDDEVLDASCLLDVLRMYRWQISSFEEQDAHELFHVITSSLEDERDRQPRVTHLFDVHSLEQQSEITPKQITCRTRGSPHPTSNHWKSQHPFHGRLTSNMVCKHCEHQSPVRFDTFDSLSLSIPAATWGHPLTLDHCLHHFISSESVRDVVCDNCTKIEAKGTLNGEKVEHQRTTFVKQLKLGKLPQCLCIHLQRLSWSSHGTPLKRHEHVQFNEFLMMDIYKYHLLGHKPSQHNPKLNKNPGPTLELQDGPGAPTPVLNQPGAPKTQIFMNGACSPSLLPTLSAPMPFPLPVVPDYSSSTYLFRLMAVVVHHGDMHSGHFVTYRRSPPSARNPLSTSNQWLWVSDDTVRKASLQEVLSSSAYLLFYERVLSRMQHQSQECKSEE
OTUD3 inh: inhibitors of human OTUD3 deubiquitinase; Q5T2D3; purified OTUD3, Ub-rhodamine fluorescence, 2 h; inhibition, % at 25 µM; actives 0.7% (n = 47,000); AID 1645858
USP28 block: inhibitors of human USP28 deubiquitinase; purified USP28, Ub-rhodamine cleavage fluorescence, 30 min; inhibition, % at 25 µM; actives 3% (n = 47,000)
USP17 block: inhibitors of human USP17 deubiquitinase | inhibition, % at 50 µM | actives 6.5% (n = 47,000) | purified USP17, Ub-rhodamine cleavage fluorescence, 3 h | A8MUK1
Each line names hits and unclear results; the compound was inactive in the other large screens. In the library only some 12% were active in any assay of this set; here they are far more common. No stated cut-off is given here; in the data, active means inhibition above about 30%; inactive means the rest.

CC(C)(C)n1ncc2c(=O)n(Cc3cccc([N+](=O)[O-])c3)cnc21	USP28 block 79
COC(=O)c1cccc(Nc2c(-c3ccc(OC)cc3)nc3cnccn23)c1	none
N#Cc1ccc(/C=C/c2nc3ccccc3n2Cc2ccc(F)cc2)cc1	none
COc1cc(OC)c(NC(C)C(=O)Nc2ccc3c(c2)OCO3)cc1Cl (stereo unspecified)	none
COCCn1c(C)cc(C(=O)c2sc(-c3c(N)n(C)c(=O)n(C)c3=O)nc2-c2ccccc2)c1C	USP17 block 35
COc1cccc(NC(=O)c2nnn(-c3ccccc3)n2)c1	USP28 block 66
Cc1ccc(CNC(=O)Cn2c(=O)cc(-c3nc(C)no3)c3ccccc32)cc1	USP17 block 42
Cc1occc1-c1nnc(SCC(=O)Nc2ccc3[nH]c(=O)[nH]c3c2)n1C	USP17 block 44.7
Cc1ccc(NC(=O)Nc2ccc(C)n(CC(=O)Nc3cccc(C)c3)c2=O)cc1	none
Cc1cc(C(=O)N2CCCC(c3ncc(Cc4cccc(F)c4)o3)C2)nc(N)n1 (stereo unspecified)	none
Cc1ccccc1CN1CCc2c(OCc3ccccc3Cl)cccc2C1=O	none
Cc1nc2nc(C(c3ccccc3)c3ccccc3)[nH]n2c(=O)c1Cc1ccccc1	USP17 block 45.0
O=C(c1cnn2cccnc12)N1Cc2nccn2CC1c1ccccc1 (stereo unspecified)	none
Cc1ccc(-c2cc(C#N)c(=O)n(Cc3ccc(F)cc3)c2)cc1	USP17 block 41
CN(C(=O)c1cccc2cccnc12)c1ccccc1	none (no result: USP30 inh, USP28 block)
Cc1cc(N2CC3(CCCCC3)OC2=O)nc(C2CCN(S(C)(=O)=O)CC2)n1	none
Cc1ccccc1C(=O)N1CCN(CCNC(=O)C(=O)Nc2ccc(Cl)cc2)CC1	USP30 inh 42
O=C(CCC1=NS(=O)(=O)c2ccccc2N1)NCCc1ccc(Cl)cc1	none
CCOc1ccc(-c2cc3nc(C4CCN(C(=O)OC(C)(C)C)CC4)c(C(=O)Nc4cc(F)ccc4F)cn3n2)cc1	OTUD3 inh 31, USP17 block 46
O=C(Cn1c(=O)n(CC(=O)NC2CCCC2)c(=O)c2ccccc21)Nc1cc(Cl)ccc1Cl	USP30 inh 64.8, USP28 block 34.3, USP17 block 42.5
Cc1ccc2cc(-c3noc(CCC(=O)NC4CCCC4)n3)c(=O)[nH]c2c1	none
O=C(COc1ccc(C2CCCCC2)cc1)Nc1ccc(-c2nn3cnnc3s2)cc1	USP30 inh 66, OTUD3 inh 46, USP28 block 45, USP17 block 72
Cc1cc(Cl)ccc1NC(=O)c1cc(-c2ccncc2)n[nH]1	USP30 inh 90, USP28 block 72, USP17 block 65
CCOC(=O)N1CCC(NC(=O)CCn2c(=S)oc3ccccc32)CC1	USP30 inh 34
CC(C)c1ccccc1OCC(=O)N1CCC(c2nc3ccccc3cc2C(N)=O)CC1	none
CCOc1cccc2sc(N(Cc3cccnc3)C(=O)CCc3ccccc3)nc12	USP30 inh 80
O=C1N(c2cccnc2)C(=O)C2(Cc3ccccc3)CCN(Cc3ccccc3)CCN12 (stereo unspecified)	none
CC(C)C(NS(=O)(=O)c1ccc2c(c1)OCCO2)C(=O)Nc1cccc(F)c1 (stereo unspecified)	USP30 inh 39, USP17 block 44
O=C(c1ccoc1)N1CCC(N2CC(=O)N(c3ccc(F)cc3)C2)CC1	none
c1ccc2ncc(CN3CCC[C@H]3c3nc(-c4ccc(-n5ccnc5)nc4)no3)cc2c1	USP17 block 40.6
CCSc1ccccc1C(=O)Nc1ccccc1C(=O)N1CCOCC1	none
Cc1cccc(NC(=O)N2CCC(CC(=O)N3CCCC3)CC2)c1	none
